The nature of assay [1]: AP1 Signaling Pathway (AID 357).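 Also: ME-180 reporter cells stimulated with EGF at its EC50 level; % is scaled to controls: 0 for no effect and ±100 for the full control effect.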 Conditions: ME-180 (cervical carcinoma) AP-1-bla reporter, EGF-induced, beta-lactamase ratio, 5 h. In short, it runs like this:
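Beta-lactamase reporter under AP-1 response element, ME-180 background. Stimulus: EC50 EGF. Compound exposure 5 h, 37 °C. Detection: CCF4, 2.5 h RT, 460/530 nm. Values: AC50 from titration.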

Assay [2] deals with Cytochrome P450 1A2 (Homo sapiens) (UniProt P05177). The experiment in a line: p450-cyp1a2 (AID 410; calls by dose curve; also: potency is read from the fitted curve at half-maximal effect;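 as to activity change, negative = inhibition: -100% = full effect of reference inhibitor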). To be noted: recombinant CYP1A2, luciferin-ME demethylation, luminescence; series mostly up to 57 µM. Summed up:
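Inhibition was calculated relative to 57 uM furafylline (full inhibition). The reaction used human CYP1A2 at 20nM with Luciferin-ME at its Km, 100uM, driven by an NADPH-regenerating system for 60 min at room temperature.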

A short description of assay [3]: Cell Viability - BJ (AID 421; calls by dose curve;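 also: potency is read from the fitted curve at half-maximal effect; cells exposed to compound for 40 hours at 37 °C before readout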). Conditions: BJ fibroblast viability, qHTS. In short, it runs like this:
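Normal human BJ foreskin fibroblasts, 1500/well in complete medium, treated 40 hr at 37 °C. Cellular ATP by CellTiter-Glo luminescence; normalized to DMSO and 100 uM tamoxifen, AC50 from Hill fit.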
(In general: In qHTS, concentration-response curves come from the screen itself.)

Assay [4] is described as follows: Cell Viability - Jurkat (AID 426;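 active = dose-dependent loss of cell ATP signal giving a full or clear fitted curve, ranked by lower potency value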; also: potency is read from the fitted curve at half-maximal effect). Conditions: qHTS. Summed up: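 Seed 5000 Jurkat E6-1 cells/well; add compound; incubate 40 hr at 37 °C; add CellTiter-Glo; wait 20 min at room temperature; read luminescence. Fit concentration-response with Hill equation for AC50.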
Assay [5] in a line: Cell Viability - Hek293 (AID 427;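 active = compounds whose dose-response curve shows a full or clear partial loss of cell viability, called from curve shape rather than a numeric limit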;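 also: potency is read from the fitted curve at half-maximal effect; cells exposed to compound for 40 hours at 37 °C before reading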). Conditions: qHTS. In short, it runs like this: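 HEK293 cells in complete medium were exposed to compound for 40 hr at 37 °C, then cellular ATP was read by CellTiter-Glo luminescence. Data were normalized to DMSO (basal) and 100 uM tamoxifen (100% inhibition), and AC50 came from Hill fits.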
The nature of assay [6]: Cell Viability - HepG2 (AID 433; calls by dose curve;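 also: potency is read from the fitted curve at half-maximal effect; potency for ATP loss meaning cytotoxicity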). Conditions: qHTS. In short, it runs like this: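 Read-out is luciferase-based quantitation of cellular ATP as a measure of viable HepG2 cells after 40 h treatment at 37 °C. Signal decrease is scaled between DMSO-only and 100 uM tamoxifen controls, with AC50 fitted by the Hill equation.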
The nature of assay [7]: Cell Viability - MRC5 (AID 434; calls by dose curve;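 also: potency is read from the fitted curve at half-maximal effect; potency reflects cytotoxicity seen as loss of intracellular ATP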). To be noted: MRC5 lung fibroblast viability, qHTS. Summed up: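 qHTS cytotoxicity in human lung fibroblast MRC5 cells; 40 hr treatment, 37 °C; cellular ATP by luciferase luminescence; DMSO = 0%, 100 uM tamoxifen = 100% inhibition; Hill-fit AC50.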
The nature of assay [8]: Cell Viability - SK-N-SH (AID 435; calls by dose curve;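 also: potency is read from the fitted curve at half-maximal effect; compound exposure lasted 40 h at 37 °C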). To be noted: SK-N-SH neuroblastoma cell viability qHTS. Summed up: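 Luminescent ATP signal served as the viability read-out after 40 hours of compound treatment of human neuroblastoma SK-N-SH cells. Concentration-response data, scaled between DMSO and 100 uM tamoxifen, gave AC50 values by standard Hill modeling.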
A short description of assay [9]: NFAT Signaling Pathway (AID 444).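 Also: carbachol stimulus at about its EC50 of 1 µM final; % is scaled to controls: 0 for no effect and ±100 for the full control effect.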 To be noted: Jurkat NFAT-bla M1, carbachol, beta-lactamase ratio, 5 h. In short, it runs like this: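 Read-out: CCF4 FRET ratio (460 nm/530 nm) after 1 h RT dye loading, used for %activity and AC50 from titration series. Cells: Jurkat NFAT-β-lactamase/M1 line, treated with compound plus 1 uM carbachol for 5 h, 37 °C.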

“And” between values parts separate entries of the source, which are not always exact repeats. Equal values may be shown once. Inconclusive results are not listed. A number with no mark means an inactive call. The source made the active and inactive calls. Unless noted, calls follow the shape of the dose curve; as a rule, active = well fitted curve in either direction with a large enough effect (not every such curve was filed as active); inconclusive = small, poorly fitted or top-dose-only effect, or another doubt; inactive = flat fitted curve, though single readings scatter.

Chain of Cytochrome P450 1A2 (Homo sapiens) (P05177 whole entry, looked up): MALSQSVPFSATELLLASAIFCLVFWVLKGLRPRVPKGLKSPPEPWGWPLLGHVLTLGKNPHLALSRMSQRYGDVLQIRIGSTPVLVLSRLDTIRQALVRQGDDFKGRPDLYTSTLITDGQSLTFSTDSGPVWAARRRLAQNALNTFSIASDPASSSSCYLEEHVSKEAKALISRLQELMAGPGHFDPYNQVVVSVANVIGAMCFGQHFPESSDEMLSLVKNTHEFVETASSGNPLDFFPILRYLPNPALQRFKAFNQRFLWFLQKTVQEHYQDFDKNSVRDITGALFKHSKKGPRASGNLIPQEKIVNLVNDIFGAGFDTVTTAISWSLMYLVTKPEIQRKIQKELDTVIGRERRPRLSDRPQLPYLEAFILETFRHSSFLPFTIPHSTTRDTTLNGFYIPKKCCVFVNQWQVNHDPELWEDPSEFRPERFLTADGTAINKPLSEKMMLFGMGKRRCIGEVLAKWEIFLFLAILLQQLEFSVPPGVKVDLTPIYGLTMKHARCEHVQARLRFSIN

With `c1cc(CN2CCCCC2)cc(OCCCNc2nc3ccccc3s2)c1`, in assay [1] (at 38 µM (top of the series)), the activity change, negative = inhibition is 6.03%. The Potency in [2] is 15.8 µM (active) and 31.6 µM (active).
Consider `COc1ccc([C@@H]2Sc3ccccc3N(CCN(C)C)C(=O)[C@@H]2OC(C)=O)cc1`, for which the activity change, negative = inhibition in [1] (at 17.2 µM (top of the series)) is 23.2%. Also, the Potency result in assay [2] was “inactive”.
Take `CN=C(NC#N)NCCSCc1nc[nH]c1C`: the activity change, negative = inhibition in [1] (at 38 µM (top of the series)) was -4.97%; in [9] (at 38 µM (top of the series)) it was 6.95%. The Potency entry in assay [2] is “inactive”. In addition, the Potency in [3], in assay [4], in assay [5], in assay [6], in assay [7] and in [8] was more than 92 µM in each case.
As to `NC(=O)N1c2ccccc2C=Cc2ccccc21`, the activity change, negative = inhibition was -5.62% and 13.4% in [1] (at 17.2 µM (top of the series)); 3.6% in assay [9] (at 17.2 µM (top of the series)); 3.87% in [9] (at 38 µM (top of the series)). In addition, the Potency result in [2] was “inactive”. Moreover, the Potency in assay [3], in assay [4], in [5], in assay [6], in assay [7] and in [8] was more than 92 µM throughout.
For `CCN1CCc2nc(N)oc2CC1`, the values for the activity change, negative = inhibition in assay [1] (at 38 µM (top of the series)) and in assay [9] (at 38 µM (top of the series)) were 9.25% and -7.89%, respectively. Besides, the Potency result in assay [2] was “inactive”.
In the case of `CCN(CC)CC(=O)Nc1c(C)cccc1C`, the activity change, negative = inhibition in assay [1] (at 17.2 µM (top of the series)) was 8.06% and 2.56% and 5.37%; in [1] (at 38 µM (top of the series)), 19.9%; in assay [9] (at 17.2 µM (top of the series)), -9.77% and 9.98% and -29.3%; in assay [9] (at 38 µM (top of the series)), 0.823%.
On to `O=C(CCNNC(=O)c1ccncc1)NCc1ccccc1`, for which the activity change, negative = inhibition in assay [1] (at 17.2 µM (top of the series)) was -5.47% and 0.412%; in assay [1] (at 38 µM (top of the series)) it was 1.11%; in assay [9] (at 17.2 µM (top of the series)), -23.8% and -5.87%; in assay [9] (at 38 µM (top of the series)) it was 4.78%. For the same compound, in [2], the Potency is 31.6 µM (active) and 12.6 µM (active).

Values taken from PubChem BioAssay (NCATS).
